Reference: the supplement of paper PMC11732987, “Enantioselective OTUD7B fragment discovery through chemoproteomics screening and high-throughput optimisation” (Communications Chemistry, 2025)

Columns and labels:
Assay in all cases: log2 ratio of Biotin-Ahx-Ub-VS probe labelling (fragment/DMSO); higher = less target engagement (more negative = stronger competition), active = hit call of the paper (q ≤ 0.05, log2 ratio ≤ -1)
Details in all cases: compound concentration: 200 uM; treatment time: 3 h
[1] = molecular target: T1, OTUD6B (UniProt Q8N6M0)
T1 sequence (whole entry): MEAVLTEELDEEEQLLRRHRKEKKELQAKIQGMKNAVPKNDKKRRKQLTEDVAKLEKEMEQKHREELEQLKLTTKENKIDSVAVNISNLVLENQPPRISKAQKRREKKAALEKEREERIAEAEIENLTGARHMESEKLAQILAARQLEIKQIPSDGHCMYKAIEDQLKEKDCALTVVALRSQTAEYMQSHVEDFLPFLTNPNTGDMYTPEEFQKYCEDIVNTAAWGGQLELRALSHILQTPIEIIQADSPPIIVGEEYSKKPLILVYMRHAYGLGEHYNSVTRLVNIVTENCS
Method in brief: (§1)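 Labelled DUBs were enriched with NeutrAvidin, digested with LysC and trypsin, and run by diaPASEF LC-MS/MS. The labelling used Biotin-Ahx-Ub-VS at 0.5 µM final for 1 h on HEK293T lysate (495 µg per sample) previously treated in triplicate with fragment at 200 µM or vehicle for 3 h. Values are average log2 fragment/vehicle ratios by unpaired t-test on global-median-normalised Spectronaut quantities of proteins with ≥2 unique peptides.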

[2] = molecular target: T2, OTUD7B (UniProt Q6GQQ9)
T2 sequence (whole entry): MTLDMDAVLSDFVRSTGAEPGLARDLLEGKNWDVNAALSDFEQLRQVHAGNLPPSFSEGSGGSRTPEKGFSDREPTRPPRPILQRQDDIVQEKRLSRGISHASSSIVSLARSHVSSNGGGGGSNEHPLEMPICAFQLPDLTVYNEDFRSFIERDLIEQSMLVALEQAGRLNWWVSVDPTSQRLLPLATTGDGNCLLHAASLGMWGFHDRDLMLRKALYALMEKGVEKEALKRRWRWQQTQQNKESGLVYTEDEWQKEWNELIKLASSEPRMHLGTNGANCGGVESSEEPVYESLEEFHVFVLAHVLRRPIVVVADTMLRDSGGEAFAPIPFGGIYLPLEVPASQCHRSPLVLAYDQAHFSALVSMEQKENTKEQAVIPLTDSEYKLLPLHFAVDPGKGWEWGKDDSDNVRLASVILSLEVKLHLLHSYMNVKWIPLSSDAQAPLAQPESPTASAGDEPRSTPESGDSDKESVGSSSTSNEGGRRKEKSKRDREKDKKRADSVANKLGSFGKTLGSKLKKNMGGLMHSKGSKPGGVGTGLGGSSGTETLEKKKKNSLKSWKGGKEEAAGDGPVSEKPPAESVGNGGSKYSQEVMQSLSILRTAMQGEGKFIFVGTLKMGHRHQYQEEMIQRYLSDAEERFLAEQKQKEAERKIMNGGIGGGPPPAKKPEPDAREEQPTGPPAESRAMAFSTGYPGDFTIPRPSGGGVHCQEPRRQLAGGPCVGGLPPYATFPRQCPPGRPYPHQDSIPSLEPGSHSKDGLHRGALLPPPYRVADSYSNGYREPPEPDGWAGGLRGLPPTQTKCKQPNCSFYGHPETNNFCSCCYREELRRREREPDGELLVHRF
Method in brief: as §1

[3] = molecular target: PRPF8 (UniProt Q6P2Q9)
Method in brief: as §1

[4] = molecular target: T3, PSMD7 (UniProt P51665)
T3 sequence (whole entry): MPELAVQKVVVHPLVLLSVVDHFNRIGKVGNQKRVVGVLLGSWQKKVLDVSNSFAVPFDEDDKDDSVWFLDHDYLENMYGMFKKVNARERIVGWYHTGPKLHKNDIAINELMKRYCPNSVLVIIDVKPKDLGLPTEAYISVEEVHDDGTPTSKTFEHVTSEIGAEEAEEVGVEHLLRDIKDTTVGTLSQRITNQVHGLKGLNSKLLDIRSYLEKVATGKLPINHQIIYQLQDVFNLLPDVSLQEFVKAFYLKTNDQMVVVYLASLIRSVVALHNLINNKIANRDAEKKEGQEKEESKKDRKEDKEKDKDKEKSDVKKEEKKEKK
Method in brief: as §1

[5] = molecular target: UCHL1 (UniProt P09936)
Method in brief: as §1

[6] = molecular target: T4, UCHL3 (UniProt P15374)
T4 sequence (whole entry): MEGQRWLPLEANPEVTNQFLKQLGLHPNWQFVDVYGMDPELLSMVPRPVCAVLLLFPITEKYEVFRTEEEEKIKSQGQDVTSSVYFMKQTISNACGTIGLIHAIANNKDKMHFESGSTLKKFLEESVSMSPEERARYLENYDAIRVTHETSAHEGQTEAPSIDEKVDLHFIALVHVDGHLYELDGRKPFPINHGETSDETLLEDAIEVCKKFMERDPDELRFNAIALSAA
Method in brief: as §1

[7] = molecular target: T5, UCHL5 (UniProt Q9Y5K5)
T5 sequence (whole entry): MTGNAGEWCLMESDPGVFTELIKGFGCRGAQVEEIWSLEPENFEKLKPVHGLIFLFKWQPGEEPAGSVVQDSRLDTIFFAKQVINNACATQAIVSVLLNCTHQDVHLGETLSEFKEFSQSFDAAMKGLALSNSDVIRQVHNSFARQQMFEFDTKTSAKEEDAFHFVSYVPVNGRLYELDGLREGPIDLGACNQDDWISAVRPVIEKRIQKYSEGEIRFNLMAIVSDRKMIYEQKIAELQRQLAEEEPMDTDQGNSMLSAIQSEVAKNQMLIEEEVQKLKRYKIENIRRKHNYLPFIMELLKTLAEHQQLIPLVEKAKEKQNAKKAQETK
Method in brief: as §1

[8] = molecular target: USP10 (UniProt Q14694)
Method in brief: as §1

[9] = molecular target: T6, USP15 (UniProt Q9Y4E8)
T6 sequence (whole entry): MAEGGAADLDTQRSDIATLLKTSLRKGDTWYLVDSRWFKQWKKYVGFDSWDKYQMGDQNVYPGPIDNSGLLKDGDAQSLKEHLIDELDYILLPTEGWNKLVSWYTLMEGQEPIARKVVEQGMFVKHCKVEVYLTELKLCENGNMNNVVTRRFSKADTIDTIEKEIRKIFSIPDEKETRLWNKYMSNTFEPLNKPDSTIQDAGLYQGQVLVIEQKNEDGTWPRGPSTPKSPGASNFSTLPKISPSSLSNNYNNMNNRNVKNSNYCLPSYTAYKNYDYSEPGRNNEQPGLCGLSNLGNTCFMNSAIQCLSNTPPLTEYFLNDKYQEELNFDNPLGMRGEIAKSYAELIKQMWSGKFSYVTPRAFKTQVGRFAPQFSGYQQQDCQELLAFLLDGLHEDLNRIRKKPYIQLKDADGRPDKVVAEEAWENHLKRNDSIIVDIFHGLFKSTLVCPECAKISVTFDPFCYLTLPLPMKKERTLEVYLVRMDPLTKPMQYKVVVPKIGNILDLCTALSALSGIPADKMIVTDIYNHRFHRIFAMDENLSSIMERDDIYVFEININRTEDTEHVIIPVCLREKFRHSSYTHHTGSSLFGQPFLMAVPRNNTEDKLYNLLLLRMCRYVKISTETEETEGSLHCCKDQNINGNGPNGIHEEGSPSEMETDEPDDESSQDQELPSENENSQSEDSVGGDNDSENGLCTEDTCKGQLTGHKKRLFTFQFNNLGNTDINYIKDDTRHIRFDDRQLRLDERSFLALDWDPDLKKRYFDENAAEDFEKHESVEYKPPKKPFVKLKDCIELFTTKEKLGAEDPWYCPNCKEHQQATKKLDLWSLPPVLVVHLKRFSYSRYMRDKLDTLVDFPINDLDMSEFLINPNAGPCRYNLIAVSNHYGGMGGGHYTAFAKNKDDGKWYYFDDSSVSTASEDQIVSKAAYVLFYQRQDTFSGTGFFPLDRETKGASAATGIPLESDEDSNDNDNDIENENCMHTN
Method in brief: as §1

Measured: log2 ratio of Biotin-Ahx-Ub-VS probe labelling

Sequence of USP10 (Q14694 whole entry): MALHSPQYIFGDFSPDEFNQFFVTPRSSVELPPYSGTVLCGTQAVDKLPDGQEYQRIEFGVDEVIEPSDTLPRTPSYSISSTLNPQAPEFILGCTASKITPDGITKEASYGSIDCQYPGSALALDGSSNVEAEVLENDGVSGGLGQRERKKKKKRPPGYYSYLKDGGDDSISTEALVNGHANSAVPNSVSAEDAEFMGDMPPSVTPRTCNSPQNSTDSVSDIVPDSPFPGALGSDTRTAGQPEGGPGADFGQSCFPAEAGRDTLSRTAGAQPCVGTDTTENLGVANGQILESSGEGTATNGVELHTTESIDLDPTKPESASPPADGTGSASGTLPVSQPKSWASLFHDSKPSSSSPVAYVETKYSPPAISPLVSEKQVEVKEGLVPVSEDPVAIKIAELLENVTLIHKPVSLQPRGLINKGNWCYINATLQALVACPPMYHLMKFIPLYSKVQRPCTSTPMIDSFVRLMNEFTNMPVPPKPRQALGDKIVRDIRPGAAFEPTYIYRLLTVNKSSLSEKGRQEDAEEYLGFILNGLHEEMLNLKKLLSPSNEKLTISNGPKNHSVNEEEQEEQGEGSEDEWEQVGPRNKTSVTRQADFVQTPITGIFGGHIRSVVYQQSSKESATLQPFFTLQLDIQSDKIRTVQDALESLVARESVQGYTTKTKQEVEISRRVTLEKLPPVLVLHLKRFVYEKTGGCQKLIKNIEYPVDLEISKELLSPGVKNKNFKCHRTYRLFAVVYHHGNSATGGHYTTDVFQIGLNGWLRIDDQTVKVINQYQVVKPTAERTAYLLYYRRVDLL
Sequence of UCHL1 (P09936 whole entry, looked up): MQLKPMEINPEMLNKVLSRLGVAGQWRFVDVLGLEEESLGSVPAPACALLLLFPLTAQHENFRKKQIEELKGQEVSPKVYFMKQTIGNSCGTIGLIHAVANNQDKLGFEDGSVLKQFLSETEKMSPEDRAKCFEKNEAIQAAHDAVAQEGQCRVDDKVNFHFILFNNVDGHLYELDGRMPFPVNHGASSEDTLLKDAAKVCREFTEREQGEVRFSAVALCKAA

Cc1cccn2cc(CCNC(=O)CCl)nc12.Cl
active: [5] -1.98
inactive: [1] -0.414 | [2] -0.338 | [3] 0.19 | [4] -0.207 | [6] 0.136 | [7] -0.00232 | [8] -0.0824 | [9] -0.191
